Drawing on PubChem BioAssay (NCATS), this text covers Potency for two compounds.

Molecules are shown by their SMILES. Results filed as inconclusive are left out. The source made the active and inactive calls. Calls come from the whole dose curve; as a rule, active = well fitted inhibition curve with a large enough effect; inconclusive = small, poorly fitted or top-dose-only effect; inactive = flat fitted curve, though single readings scatter.

Holding throughout (experiment): qHTS profiling for inhibitors of Plasmodium falciparum proliferation (AID 504749); note: nearly all actives have a fitted effect of over 60% in size
Conditions in all cases: P. falciparum in erythrocytes, SYBR Green DNA, 72 h; series mostly up to 28.7 µM

The subject of assay [1] is C2A. Summed up: (§1)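 P. falciparum-infected erythrocytes (0.3% parasitemia, 2.5% hematocrit) incubated with compound 72 h at 37 C, 5% CO2. Parasite DNA detected by SYBR Green after lysis, overnight at room temperature; normalised to 0.29 uM artemisinin and DMSO.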
Assay [2] concerns CP185. The gist of the method: as §1
The subject of assay [3] is CP215. Summed up: as §1
The test system of assay [4] is CP217. The gist of the method:
as §1

Assay [5] relates to CP237. Summed up:
as §1

In assay [6] the test system is CP238. The gist of the method: as §1
Assay [7] concerns CP268. Summed up:
as §1

Assay [8] has as its system CP269. Summed up: as §1
Assay [9] has as its system CP286. The gist of the method: as §1
Assay [10] has as its system CP305. Summed up:
as §1

Assay [11] deals with ECU. The gist of the method:
as §1

The subject of assay [12] is FAB9. Summed up: as §1
The subject of assay [13] is GB4. Summed up:
as §1

The subject of assay [14] is HB3. Summed up: as §1
Assay [15] deals with P93_24. The gist of the method: as §1
The test system of assay [16] is P94_40. The gist of the method: as §1
In assay [17] the test system is PAD. Summed up:
as §1

Assay [18] has as its system PC15. Summed up: as §1
Assay [19] relates to PC26. Summed up: as §1
Assay [20] concerns SC27B. Summed up: as §1
Potency is the fitted concentration of half-maximal effect.

Turning to `C[C@]12CC[C@H](OS(=O)(=O)O)CC1=CCC1C2CC[C@]2(C)C(=O)CC[C@@H]12` (stereo not given in full), the Potency entry in assay [1], in [2], in [3], in assay [4], in [5] and in assay [6] was “inactive” each time. The Potency result in [7], in assay [8], in [9], in assay [10], in assay [11] and in assay [12] was “inactive” each time. Besides, the Potency entry in assay [13], in [14], in [15], in assay [16], in [17] and in assay [18] was “inactive” each time. Further, the Potency result in assay [19] and in assay [20] was “inactive” each time.
Take `[Hg+][c]1ccccc1`: the Potency result in assay [1], in [2], in [4], in [5], in [6] and in assay [9] was “inactive” throughout. The Potency entry in [11], in [14], in [15], in [16], in assay [17] and in assay [20] was “inactive” in each case. Besides, the Potency in assay [3] was 10.7 µM (active); in assay [7] it was 9.53 µM (active); in assay [8] it was 15.1 µM (active); in [10] it was 10.7 µM (active); in assay [12] it was 7.08 µM (active); in [13], 9.53 µM (active). For the same compound, the figures for the Potency in assay [18] and in assay [19] were 7.94 µM (active) and 12 µM (active), respectively.
